Among all 360,000 compounds or so, about 2,600 (0.72%) were called active. This is one part of a sample in which actives are shown more often than they occur. A number with no mark means an inactive call.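 Rule for the calls: active = inhibition of the luminescence signal of 40% or more relative to plate controls, in a single-dose primary screen at 18.75 µM; inactive = the rest.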

This test can be described thus: blockers of HIF-2a driven luciferase – luminescence, 786-0 RCC cells, primary screen (AID 624352). The settings on record: 786-0 RCC cells HIF-2a reporter, overnight, at 18.8 µM, active compounds read high.
For orientation: inhibition means the drop in the measured response relative to a control, in per cent. For `CCOC(=O)[C@]12Cc3ccccc3[C@H]1N(C1CCCCC1)C(=O)c1cc(OC)ccc12`, the inhibition was 81.9% (active). Then `COc1cc(OC)cc(C2(C#N)CCN(C)CC2)c1`, with 13.2%. Then `Cc1nn(-c2ccccc2)c(C)c1NC(=O)COC(=O)Cc1ccccc1`, with 8.24%; and `Cc1ccc(P(=S)(c2ccc(C)o2)N2CCOCC2)o1`, with -0.609%; and `COC(=O)C[C@H]1CC[C@H]2NC[C@@H](O)COC[C@@H]2O1`, with 10.3%. The same measure for `Cc1ccc(C(C)C)c(OCC(=O)N2CCN(CC(=O)N3CCOCC3)CC2)c1`: -3.94%; for `c1ccc2sc(C3CCCNC3)nc2c1` (stereo not given): -94.5%.

In the case of `CCCCCCCCCCCCn1ccc(=N)cc1`, the inhibition was 51.2% (active).

As for `Cc1cccc(-n2c(O)c(/C=N/N3CCOCC3)c(=O)[nH]c2=S)c1`, the inhibition is 19.1%. The same measure for `CN1CCN(Cc2ccccc2C(F)(F)F)CC1`: 9.38%; for `COC(=O)C1=C(c2cc3ccccc3s2)C[C@@H]2CC[C@H]1N2C(=O)NC(C)C`: 6.19%; for `COC1C(O)C(C)OC(OC2CCC3(C=O)C(CCC4C3CCC3(C)C(C5=CC(=O)OC5)CCC43O)C2)C1O` (stereo not given): 82.4% (active).

Consider `C[C@]12CC[C@H](O)C[C@H]1CC[C@@H]1C2CC[C@]2(C)[C@@H](C3=CC(=O)OC3)[C@@H](O)C[C@]12O` (stereo not given in full), for which the inhibition was 33.4%. For the compound `CC(Cc1cccs1)NCc1ccc(Cl)cc1` (stereo not given), the inhibition is -5.05%. The same measure for `CC(=CCOc1ccc2ccc(=O)oc2c1)C1=CC(=O)C(C)(C)O1`: 65.2% (active); for `NC(=O)Nc1cccc(C(F)(F)F)c1`: 1.29%. Then `O=P(OC1=CCCCC1)(c1ccccc1)c1ccccc1`, with 12.4%; and `O=c1[nH]c(=O)n(-c2ccc(F)cc2)c(O)c1C=NCCN1CCCCC1`, with 24.6%. Then `CCOC(=O)C1CN(C)CCC1=O` (stereo not given), with 12.2%; and `CC[C@H]1CC2CN3CCc4c([nH]c5ccccc45)C(C(=O)OC)(C2)C13` (stereo not given in full), with 20.3%; and `Cc1nc2ccccn2c1P(=S)(N1CCCCC1)N1CCCCC1`, with 18.1%.

`CC=C(C)C(=O)OC1CCN2CC=C(COC(=O)C(O)(C(C)OC)C(C)(C)O)C12` (stereo not given): the inhibition is 3.51%.

Regarding `CC(=O)OC1C2(CC3N4C(=O)C5(CO)SSC4(CC31O)C(=O)N5C)OC(C)C(C)(C)C2=O` (stereo not given), the inhibition is 91.3% (active). Then `CC(C)c1c(CN(C)C(C)Cc2ccccc2)n(C)n(-c2ccccc2)c1=O` (stereo not given), with 17.5%; and `CC1([N+](=O)[O-])COP(=O)(Nc2ccc(F)cc2)OC1` (stereo not given), with 17.4%. On to `CCC(C)(O)C(=O)OC1C(=O)OC2CC3C(C)=CC(=O)C(O)C3(C)C3C4(O)OCC23C1C(C)C4O` (stereo not given), for which the inhibition is 66.3% (active). Then `C[C@]12CC[C@H](O)CC1=C([N+](=O)[O-])CC1C2CC[C@@]2(C)C1CC[C@@H]2O` (stereo not given in full), with -4.21%; and `O=c1c2ccccc2nc(CBr)n1-c1ccc(Cl)cc1`, with -7.93%.

With `CCOC(=O)[C@]12Cc3cc(OC)ccc3[C@H]1N(C(C)C)C(=O)c1ccccc12`, the inhibition is 24.5%. `COC(=O)CN(CCCl)P1(=O)OCCCN1CCCl` (stereo not given): the inhibition is 6.36%. As for `O=C1NC(=O)C(Cc2ccccc2)C(=O)N1`, the inhibition was 0.735%. For the compound `COc1ccc(CCn2c(O)c(C=NCCCn3ccnc3)c(=O)[nH]c2=O)cc1OC`, the inhibition is 11.2%. The same measure for `CN(C)CC1Oc2ccccc2OC1(O)c1ccccc1` (stereo not given): 55.3% (active). Then `COc1ccc(Br)cc1CNCCc1cccc(Cl)c1`, with 7.99%; and `Cc1nc2nc(C)c(CCC(=O)N3CCC4(CC3)OCCO4)c(C)n2n1`, with -0.723%.

(Values after PubChem BioAssay AID624352 (Sanford-Burnham Center for Chemical Genomics, 2012).)
